Laboratory results: PubChem BioAssay (EPA / NIEHS)
Active and inactive are the calls of the source. Rule for the calls: active = hit-call score of the fitted dose curve at least 0.9, where 1 is the maximum; inactive = score below 0.9.

The compounds below were run on Collagen III, COL3A1 (gene 1281) (assay: BSK_MyoF_CollagenIII: BioMAP Diversity Plus: MyoF Assay for Collagen III Biomarker Activity (AID 2284239)). Conditions: primary human lung fibroblasts.
Procedure: BSK_MyoF is a cell-based, multiplexed-readout assay that uses lung fibroblasts, […], with measurements taken at 24 hours after chemical dosing in a microplate: 96-well plate.BSK_MyoF_CollagenIII is an assay component measured in the BSK_MyoF assay. It measures Collagen III antibody related to regulation of gene expression using ELISA technology.Data from the assay component BSK_MyoF_CollagenIII was analyzed at the endpoint, BSK_MyoF_CollagenIII, in the positive analysis fitting direction relative to DMSO as the negative control and baseline of activity. Using a type of binding reporter, gain or loss-of-signal activity can be used to understand protein changes. To generalize the intended target to other relatable targets, this assay endpoint is annotated to the 'cell adhesion molecules' intended target family, where the subfamily is 'collagen'.
The levels of cell surface (or secreted, indicated by the prefix "s") biomarker endpoints were measured by ELISA. Overt cytotoxicity to cells in confluent adherent cultures (all systems other than the BT system) was assessed by measuring total protein levels using sulforhodamine B (SRB) staining in parallel cultures at the time of biomarker measurements, indicated as SRB endpoints. For proliferation assays for adherent cell types, individual cell types are cultured at sub-confluence and relative cell numbers quantified by SRB staining at time points optimized for each system (48 h: 3C and CASM3C systems; 72 h: BT and HDF3CGF systems; 96 h: SAg system). SRB was performed by staining cells with 0.1% SRB after fixation with 10% TCA and reading wells at 560 nm.Viability and proliferation of PBMC (T cells) was quantified by Alamar Blue reduction for the SAg and BT systems. For PBMC viability (referred to as PBMC Cytotoxicity within the assay endpoint names), cells were plated (75,000/well in a 96-well plate) and then chemical samples added for 1 h before addition of activators, SEB and TSST-1 (20 ng/mL final concentration each). Cells were incubated for 90 h. Then, Alamar Blue (20 uL/well) (Invitrogen, Cat DAL1100) was added for 6 h, and the plates were read with a fluorescence microplate reader at 546/580 nm (excitation/emission). For PBMC proliferation, cells were plated and activated as above but incubated for only 16 h prior to addition of Alamar Blue. Plates were read after 6 h.
For `OCc1c[nH]c2ccccc12`, the outcome was “inactive”.
`S=P(N1CC1)(N1CC1)N1CC1` was tested, and the outcome was “inactive”.
With `FC(F)(F)C(F)(F)C(F)(F)C(F)(F)C(F)(F)C(F)(F)I` the AC50 was 30 µM (active).
For `NCC(F)(F)C(F)(F)C(F)(F)C(F)(F)F`, the outcome was “inactive”.
With `OCCC(F)(F)C(F)(F)C(F)(F)C(F)(F)F` the outcome was “inactive”.
`FC(F)(F)COC(OCC(F)(F)F)OCC(F)(F)F` was tested, and the outcome was “inactive”.
`C[Si](C)(C)C(F)(F)C(F)(F)C(F)(F)F` was tested, and the outcome was “inactive”.
With `OC(O)(C(F)C(O)(O)C(F)(F)F)C(F)(F)F` the outcome was “inactive”.
`FC(F)=C(F)C(F)(F)C(F)(F)C(F)(F)C(F)(F)C(F)(F)C(F)(F)F` was tested, and the outcome was “inactive”.
`O=S(=O)(O)CCC(F)(F)C(F)(F)C(F)(F)C(F)(F)C(F)(F)C(F)(F)F` was tested, and the outcome was “inactive”.
For `Cc1cccc(O)c1C`, the outcome was “inactive”.
With `O=C(Cl)C(F)(F)C(F)(F)C(F)(F)C(=O)Cl` the outcome was “inactive”.
In the case of `FC(F)C(F)(F)COCC1CO1` (stereo not drawn), the outcome was “inactive”.
